NALP3 yeast inh = NALP3 inhibition in yeast; Yeast reconstituted NLRP3/ASC/caspase-1, beta-gal luminescence, 24 h; inhibition, % at 10 µM; actives 0.39% (n = 330,000); AID 2825;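 active means inhibition of 50% or more; inactive means inhibition below 50%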;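 further: plate controls were induced DMSO wells for no effect and uninduced yeast grown without galactose for full effect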
tim10-1 inh = inhibits growth of tim10-1 mutant yeast; S. cerevisiae tim10-1 ts strain growth, BacTiter-Glo, 24 h; inhibition, % at 20 µM; actives 2.2% (n = 330,000);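 active means inhibition of at least 40%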;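 further: mutant grown at 25 °C; 0% = DMSO wells with yeast and 100% = wells holding no yeast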
TIM10 inh = inhibits growth of TIM10 yeast strain | inhibition, % at 10 µM | actives 1.4% (n = 330,000) | S. cerevisiae TIM10 strain growth, BacTiter-Glo luminescence, 24 h;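 active means inhibition of 40% or more at the single tested concentration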;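 further: wild-type TIM10 isogenic control strain grown at permissive 25 °C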
CR mimetic SO = caloric restriction mimetics inhibiting age-related superoxide in yeast; S. cerevisiae aged cells, superoxide DHE fluorescence; active compounds read low; superoxide response (% of plate mean), % at 10 µM; actives 0.18% (n = 330,000);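 active means superoxide response under a set limit, about three screen SD below normal, cut at about 65% in these data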;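 further: yeast aged for seven days with compound at 30 °C before DHE staining; 100% = average MFI of all compound-treated wells on the plate with controls excluded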
tim23-1 inh = tim23-1 yeast growth inhibition | S. cerevisiae tim23-1 growth, BacTiter-Glo luminescence, 24 h | inhibition, % at 20 µM | actives 1.3% (n = 330,000) | AID 463212;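 active means growth inhibition of the mutant yeast at or above 50%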;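 further: temperature-sensitive mutant grown at 25 °C; plate controls were DMSO-treated mutant yeast for no effect and medium wells lacking yeast for full effect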
tim10-1 conf = tim10-1 yeast growth inhibition, confirmed. S. cerevisiae tim10-1 ts strain growth, BacTiter-Glo, 24 h. actives 56% (n = 7,400). AID 463213. shares compounds with tim10-1 inh. inhibition, % at 20 µM;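 active means inhibition of yeast growth at or above a set limit in either of two repeat tests at 20 µM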;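 further: tim10-1 mutant grown at permissive 25 °C to find synthetic lethal compounds; 0% = DMSO yeast wells and 100% = medium wells without yeast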
TIM10 conf = TIM10 yeast growth inhibition, confirmed. shares compounds with TIM10 inh. S. cerevisiae tim10 strain growth, BacTiter-Glo luminescence, 24 h. actives 63% (n = 4,600). inhibition, % at 10 µM;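 active means inhibition of yeast growth at or above a set limit in either of two replicates at 10 µM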;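 further: this counterscreen used the strain with wild-type TIM10; 0% = yeast with DMSO and 100% = medium wells lacking yeast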
tim23-1 confirm = tim23-1 yeast growth inhibition, confirmed | inhibition, % at 20 µM | S. cerevisiae tim23-1 growth, BacTiter-Glo luminescence, 24 h | shares compounds with tim23-1 inh | actives 83% (n = 4,400);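 active means inhibition above about 39% in either of two replicate wells at 20 µM, limit read from the data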;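 further: temperature-sensitive tim23-1 mutant grown at 25 °C; 0% = DMSO wells with yeast and 100% = medium wells without yeast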
Numbers without * were called inactive; i = inactive; · = no result given. Sampled rows, rich in hits. Any-hit rate of the full collection: about 3.8%.

SMILES	NALP3 yeast inh	tim10-1 inh	TIM10 inh	CR mimetic SO	tim23-1 inh	tim10-1 conf	TIM10 conf	tim23-1 confirm
O=C(CC1NCCc2ccccc21)Nc1ccc(Cl)cc1 (configuration not stated)	37.4	1.7	3.0	108.7	5.4	·	·	·
CC1=NN(C(N)=S)C(=O)C1N=Nc1ccc(Cl)cc1Cl (configuration not stated)	39.0	57.0*	46.4*	100.1	64.1*	55.8*	58.0*	73.2*
S=C(c1ccc(-c2ccc(Cl)cc2)o1)N1CCCCC1	6.0	22.1	6.0	96.5	10.1	·	·	·
O=C(COc1ccc(Br)cc1Br)NC1CCS(=O)(=O)C1 (configuration not stated)	18.3	-7.5	-3.0	96.7	-4.8	·	·	·
COc1ccc(OC)c(/C=C2\SC(N3CCCCC3)=NC2=O)c1	28.6	32.4	2.3	103.2	37.1	·	·	·
CCN1/C(=C/C(C)=C/c2sc3ccccc3[n+]2CC)Sc2ccccc21	-6.5	80.2*	78.9*	96.9	82.3*	75.5*	88.0*	81.5*
Clc1ccc(/C=C/c2nc3ccccc3[nH]2)c(Cl)c1	11.3	41.1*	49.9*	89.5	62.1*	41.0*	32.5*	75.8*
Cc1ccc(Nc2cc(C)c3c(O)cccc3n2)cc1C	27.1	-85.1	-21.5	101.6	-22.8	·	·	·
Cc1c2c(nc3ccccc13)CC(C)(C)CC2=O	11.4	5.5	-6.3	131.5	24.2	·	·	·
Cc1noc2ncnc(Sc3ccc(Cl)cc3)c12	36.7	50.7*	30.6	102.3	58.3*	56.8*	·	49.5*
COc1cccc(/C=C2\SC(=S)N(CCCC(=O)N3CCCC3)C2=O)c1	23.2	41.9*	33.0	108.4	57.9*	23.4	·	51.4*
CCOc1ccc(-c2nc(N)ncc2-c2ccc(OC)cc2)c(O)c1	30.6	-9.0	6.8	92.1	22.9	·	·	·
O=C(N/N=C/c1cc(Cl)ccc1O)c1ccccc1Br	24.2	41.7*	53.7*	100.0	65.5*	11.8	32.5*	59.2*
COc1cccc(-c2nc(NC(C)C)c3ccccc3n2)c1O	7.2	56.9*	26.6	84.0	54.8*	45.3*	·	51.5*
Cc1ccc[n+](CC(=O)Nc2cc(C(F)(F)F)ccc2Cl)c1	3.5	0.7	-9.9	105.3	-16.4	·	·	·
CCOC(=O)c1[nH]ncc1CN1CCC(Cc2cccc(OC)c2)(C(=O)OCC)CC1	1.8	13.1	-12.9	95.2	3.3	·	·	·
COC(=O)c1cc(N2C(=O)C3C(C2=O)C2(C)C=CC3(C)O2)ccc1Cl (configuration not stated)	-12.6	53.3*	82.7*	82.4	18.0	75.5*	89.7*	·
O=Cc1ccccc1OCCOc1ccc([N+](=O)[O-])cc1	22.6	36.4	75.8*	107.2	58.4*	·	68.0*	89.5*
Cc1cccc(-n2cc(-c3ccccc3)c3c(NN4CCOCC4)ncnc32)c1	-0.4	27.5	29.1	105.2	28.7	·	·	·
COc1ccc(NC(=O)C(=O)N/N=C/c2cc(C)n(-c3cccc(Cl)c3Cl)c2C)c(OC)c1	13.4	11.0	11.1	99.0	22.7	·	·	·
N#C/C(=C\c1c(F)cccc1Cl)C(=O)NC1CC1	26.7	73.7*	60.9*	98.3	85.1*	61.2*	66.0*	81.0*
CC(C)Cc1nc2oc3c(NCc4cccnc4)ncnc3c2c2c1CCC2	8.5	23.4	-4.2	83.7	-13.4	·	·	·
C(=C\c1ccccc1)/CSc1nnc(-c2cnccn2)n1Cc1ccco1	8.9	3.1	7.9	90.9	29.1	·	·	·
Cc1ccc(C(=O)Oc2oc(-c3ccco3)nc2C=Nc2ccc(Cl)cc2)cc1	26.5	49.6*	36.6	85.9	50.4*	35.3*	·	66.5*
COC(=O)c1ccc(COc2ccc(/C=C(\C#N)c3nc4ccccc4[nH]3)cc2OC)o1	19.1	9.1	53.5*	81.4	30.6	·	33.3*	·
SMILES	NALP3 yeast inh	tim10-1 inh	TIM10 inh	CR mimetic SO	tim23-1 inh	tim10-1 conf	TIM10 conf	tim23-1 confirm
COCCN1Cc2cccc(C(=O)Nc3cccnc3)c2C1=O	9.0	25.2	11.4	94.8	8.6	·	·	·
COc1cc2nc(SCc3ccc(Cl)cc3Cl)n(Cc3cccs3)c(=N)c2cc1OC	10.3	22.9	27.8	85.5	16.2	·	·	·
Cc1ccc(Cl)cc1NC(=S)NCCCSC1CCCCC1	12.1	42.4*	42.3*	96.9	39.0	26.5	12.8	·
COc1ccc(/C=N/n2c(C3CCCCC3)n[nH]c2=S)c(OC)c1	14.1	40.5*	28.7	100.1	58.3*	19.8	·	48.4*
O=C(CC(=O)Nc1ccc(Cl)cc1)N/N=C\c1cccc(F)c1	11.1	-7.7	2.5	101.2	-0.3	·	·	·
CC1=NN(c2ccc(F)cc2)C(=O)C1C(c1cccc(O)c1)c1c(C)[nH]n(-c2ccc(F)cc2)c1=O (configuration not stated)	7.5	31.8	29.7	101.3	36.0	·	·	·
CCc1ccc(O)c(N=Cc2cccc(C)c2O)c1	6.8	21.9	8.1	90.9	25.4	·	·	·
CCSc1nnc(NC(=O)CSc2nc3c(cc2C#N)CCCC3)s1	17.6	-0.4	11.5	88.8	11.7	·	·	·
COc1cccc(NC(=O)c2ccco2)c1	27.7	6.1	18.0	117.4	33.9	·	·	·
C/C(=N\NC(=O)C(N)=O)c1cccc(C(F)(F)F)c1	-8.7	21.9	-4.8	129.1	14.2	·	·	·
O=C1c2ccccc2C(=O)c2c1oc(C(F)(F)F)c2C(=O)c1ccccc1	3.7	80.1*	77.8*	i	80.1*	72.5*	92.5*	76.2*
O=C(NC(=S)N(CCc1ccccc1)CCc1ccccc1)c1ccco1	8.3	49.2*	42.5*	106.9	51.4*	44.0*	-9.6	50.8*
CCSc1n[nH]c2nc3c(c(=O)n12)C1(CCCC1)Cc1ccccc1-3	-37.0	33.4	33.9	108.5	40.8	·	·	·

Source: PubChem (several laboratories)
